Mcl-1 Bim block = disrupts Bim peptide binding to human Mcl-1 | Bead-based flow cytometry, Bim peptide-Mcl-1 binding | actives 0.1% (n = 190,000) | inhibition, % at 10 µM; in the data active = inhibition above about 40%;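 also: 0% = no compound tracer wells and 100% = peptide blocker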
Target sequence (Q07820 whole entry, looked up): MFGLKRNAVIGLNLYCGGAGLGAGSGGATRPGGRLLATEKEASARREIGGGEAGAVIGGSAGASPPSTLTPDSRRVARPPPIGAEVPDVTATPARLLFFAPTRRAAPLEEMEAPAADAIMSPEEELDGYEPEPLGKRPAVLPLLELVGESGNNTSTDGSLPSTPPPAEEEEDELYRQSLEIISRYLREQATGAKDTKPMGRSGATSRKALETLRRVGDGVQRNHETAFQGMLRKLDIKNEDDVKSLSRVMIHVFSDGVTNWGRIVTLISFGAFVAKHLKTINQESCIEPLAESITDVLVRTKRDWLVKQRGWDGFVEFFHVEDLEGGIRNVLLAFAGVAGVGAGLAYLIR
Mcl1-Bid inh = disrupts binding of human Mcl-1 to Bid peptide; inhibition, % at 21.7 µM; Q07820; TR-FRET Mcl-1/Bid-Dy647 peptide binding, 1536-well; actives 0.97% (n = 220,000);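 active = compounds that cut the binding signal by more than half at the single screening dose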;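 also: His-tagged Mcl-1 with europium anti-His antibody binding Bid BH3 peptide; 0% = Mcl-1 plus peptide wells and 100% = peptide-only wells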
TNF death inh = inhibitors of TNF-alpha induced necroptosis in Jurkat FADD-/- cells; Jurkat FADD-/- TNF necroptosis rescue, ATP luminescence, 24 h; 0 = TNF only, 100 = no-TNF cells; activation (protection from cell death), % at 10 µM; actives 0.068% (n = 220,000);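 active = activation, meaning protection from cell death, of at least 50% relative to plate controls; inactive = activation below 50%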;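 also: necroptosis triggered by 40 ng/mL TNF-alpha added together with compound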
zVAD death inh = blocks zVAD induced death of L929 cells | actives 0.38% (n = 220,000) | viability rescue, % at 10 µM | L929 zVAD necroptosis rescue, ATP luminescence, 24 h; with zVAD 60 µM;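 active = activation, scaled between plate controls, above about 75%, limit read from the data; inactive = activation under that limit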;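 also: 0% = zVAD with DMSO and 100% = DMSO alone without zVAD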
Mcl1 Noxa PPI = disrupts binding of human Mcl-1 to Noxa peptide; Q07820; TR-FRET Mcl-1/Noxa peptide binding, 2 h; inhibition, % at 21.7 µM; actives 1.5% (n = 220,000); AID 1022;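 active = compounds that cut the protein-peptide binding signal by more than 50% relative to plate controls in a single-dose test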;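 also: His-tagged Mcl-1 with rhodamine Noxa BH3 peptide and terbium anti-His antibody; 0% = Mcl-1 plus Noxa peptide wells and 100% = peptide-only wells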
MCL1-BIM inh = MCL1-BIM-BH3 interaction inhibition (human); actives 0.68% (n = 320,000); GST-MCL1 / FITC-Bim-BH3 fluorescence polarization; AID 2057; Q07820; inhibition, % at 10.9 µM;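 active = inhibition above the mean inhibition of all tested compounds plus 3 SD, set per campaign, cut at about 40% in these data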;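 also: 0% = DMSO wells and 100% = unlabeled Bim-BH3 peptide control; higher means more loss of mP so more displacement of Bim peptide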
Numbers without * were called inactive; / = no result shown. In the library only some 2.4% were active in any assay of this set; here they are far more common.

SMILES | Mcl-1 Bim block | Mcl1-Bid inh | TNF death inh | zVAD death inh | Mcl1 Noxa PPI | MCL1-BIM inh
CC(=O)c1ccc(OC(C)c2nc3ccccc3s2)cc1 (stereo not drawn) | / | / | / | / | / | 3.8
CCC(C)C(=O)Nc1nc2ccc(S(C)(=O)=O)cc2s1 (stereo not drawn) | -5.0 | -2.4 | -4.4 | 73.4 | 2.6 | 0.4
CC1(C)CC(=O)C(C(c2ccc(F)cc2)C2C(=O)CC(C)(C)CC2=O)C(=O)C1 | 3.0 | -31.6 | 1.4 | 0.8 | 16.2 | 0.9
COc1cc(NS(=O)(=O)c2ccc(NC(=S)NC(=O)/C=C/c3ccc(OC)c(OC)c3)cc2)ncn1 | -4.0 | -74.4 | 0.5 | 3.1 | 59.1* | -5.8
COc1ccc(C(=O)Nc2nc3c(s2)Cc2cc(OC)ccc2-3)cc1 | 0.0 | 55.4* | -1.8 | -0.2 | 86.4* | 10.9
COc1ccc(-n2nc(C)cc2N)cc1 | -4.0 | -19.6 | 1.2 | 2.0 | 7.5 | -0.6
CCc1ccc(S(=O)(=O)/N=C2\C=C(Nc3ccc(O)cc3)C(=O)c3ccccc32)cc1 | / | / | / | / | / | 11.7
O=C(COc1ccc(S(=O)(=O)N2CCCC2)cc1Cl)NC1CC1 | -1.0 | 95.2* | 0.5 | 0.9 | 8.7 | 1.1
S=C(NNc1ccnc2cc(Cl)ccc12)Nc1ccccc1Cl | -3.0 | -35.3 | -4.6 | 0.9 | 61.6* | -0.9
CCOC(=O)c1sc(NC(=O)c2ccncc2)c(C#N)c1C | 7.0 | 8.3 | -0.8 | 0.2 | 54.2* | 9.0
O=c1ccc2c(o1)/C(=C/C=C(Cl)Cl)CCC2 | 0.0 | 59.1* | -0.1 | 0.8 | 49.2 | 8.0
CCCc1nc2c(ccc3ccccc32)cc1CC | / | / | / | / | / | -2.0
Cc1nc2cc(-c3ccsc3-n3c(C)ccc3C)[nH]n2c(=O)c1Cl | 1.0 | -36.7 | 0.0 | 0.6 | 61.0* | 15.6
CCOC(=O)C1(Cc2cccc(OC)c2)CCN(Cc2cccc(OC)c2OC)CC1 | 78.0* | -24.6 | 0.2 | -0.4 | 5.1 | 5.2
Cn1c2ccccc2c(=O)c2c(=O)n(Cc3ccco3)c(-c3ccc(C(C)(C)C)cc3)nc21 | / | 52.0* | -4.2 | 0.4 | -92.0 | 1.8
COc1cccc(/C=N/n2c(SC)nnc2-c2ccccc2)c1O | 0.0 | -98.1 | -6.6 | 1.4 | 51.2* | 8.1
O=C(Nc1ccccc1[N+](=O)[O-])c1cc2ccccc2nc1Cl | / | -17.3 | 1.1 | -0.5 | 23.8 | 5.1
CC1(C)OC(C)(C)/C(=C/Nc2ccc(O)cc2)C1=O | 15.0 | -32.9 | -2.1 | 1.0 | 57.0* | 21.3
CC1CC(C)CN(C(=S)Nc2ccc3nc4n(c(=O)c3c2)CCCCC4)C1 (stereo not drawn) | -1.0 | -65.0 | 2.9 | 2.6 | 4.4 | 5.7
Cn1cc(C(=O)N/N=C/c2c(O)ccc3ccccc23)ccc1=O | -2.0 | -86.1 | -11.8 | 65.1 | 57.8* | -2.3
Cn1c(=O)c2[nH]c(-c3ccccc3O)nc2n(C)c1=O | 3.0 | -20.8 | -3.2 | -0.1 | 59.5* | 17.5
COc1ccc(Cn2c(-c3ccccc3)nc3c(c(=O)c4ccccc4n3C)c2=O)cc1 | -16.0 | 41.5 | -1.5 | 0.8 | -5.2 | -11.0
CCc1ccc2nc(N3C(=O)C(O)=C(C(=O)c4ccco4)C3c3cccs3)sc2c1 (stereo not drawn) | 1.0 | 19.1 | -3.9 | 0.4 | 53.0* | 6.7
O=C(Nc1cccc(-c2csc(-c3ccccc3)n2)c1)c1cccs1 | 1.0 | 96.3* | 1.3 | 1.7 | -7.8 | 0.0
Cc1cccc(N2CCN(C(=O)Cc3ccc(Br)cc3)CC2)c1C | -5.0 | 60.6* | 0.2 | 0.0 | 41.8 | -0.5
COc1ccc(NS(=O)(=O)c2cccc(C(=O)N3CCCC(C)C3)c2)cc1 (stereo not drawn) | / | / | / | / | / | -5.3
N#CCC(=O)N/N=C/c1cc(Br)ccc1OCc1cccc2ccccc12 | / | / | / | / | / | 1.2
Cc1ccc(NC(=O)Nc2nnc(Cc3ccc([N+](=O)[O-])cc3)s2)cc1 | -5.0 | 51.4* | 2.0 | 2.7 | -7.8 | 0.9
CCOc1ccc(C(=O)Nc2nnn(CC)n2)cc1 | 62.0* | -49.5 | -1.1 | -0.5 | -8.2 | -2.8
Cc1cccc(C(C)C)c1NC(=O)c1c(-c2ccccc2)noc1C | / | / | / | / | / | 0.8
